Measured values taken from PubChem BioAssay AID1159580 (chemical genetic matrix, 2015).
Several values for one entry are separate records, joined by “and”; a condition that tells them apart may be missing. Equal values may be shown once. The whole screen tested about 5,500 compounds, of which about 2,000 (36%) were called active. Inconclusive results (about 18%) are left out. No stated cut-off is given here; in the data, active means normalized growth mostly below about 0.91 (no sharp cut-off); inconclusive means no clear call, values can overlap the other calls; inactive means mostly above about 0.92. The list shows a part of the results.

Test: chemical genetic growth profiling, strain panel (AID 1159580);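 further: tested at 20 µM; growth read once vehicle control cultures reached saturation at 30 °C; 1 = growth at the plate median or of vehicle wells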
Conditions: S. cerevisiae deletion strains, growth OD

Measured: normalized growth

CC(=O)OCC(=O)[C@@]12OC3(CCCC3)O[C@@H]1CC1C3CCC4=CC(=O)C=C[C@]4(C)[C@@]3(F)[C@@H](O)C[C@@]12C (stereo partly specified)
inactive: locus YAL013W, strain DEP1, stronger effect = lower value 1.02 | locus YAL021C, strain ccr4, stronger effect = lower value 1.01 | locus YAL026C, strain drs2, stronger effect = lower value 1.02 | locus YAL030W, strain snc1, stronger effect = lower value 1.02 | locus YBL061C, strain skt5, stronger effect = lower value 1.03 | locus YBR009C, strain hhf1, stronger effect = lower value 1.01 | locus YBR021W, strain FUR4, stronger effect = lower value 1.02 | locus YBR023C, strain chs3, stronger effect = lower value 1.01 | locus YBR171W, strain sec66, stronger effect = lower value 1.02 | locus YBR229C, strain ROT2, stronger effect = lower value 1.02 | locus YBR231C, strain swc5, stronger effect = lower value 1.02 | locus YBR279W, strain paf1, stronger effect = lower value 1.01 | locus YCL011C, strain gbp2, stronger effect = lower value 1.02 | locus YCL016C, strain dcc1, stronger effect = lower value 1.01 | locus YCL029C, strain bik1, stronger effect = lower value 0.985 | locus YCL069W, strain vba3, stronger effect = lower value 1.02 | locus YCR088W, strain abp1, stronger effect = lower value 1.02 | locus YDL005C, strain med2, stronger effect = lower value 1.02 | locus YDL035C, strain GPR1, stronger effect = lower value 1.01 | locus YDL040C, strain nat1, stronger effect = lower value 1.02 | locus YDL074C, strain BRE1, stronger effect = lower value 0.972 | locus YDL101C, strain DUN1, stronger effect = lower value 1.01 | locus YDL134C, strain PPH21, stronger effect = lower value 1.01 | locus YDL185W, strain tfp1, stronger effect = lower value 1 | locus YDL192W, strain arf1, stronger effect = lower value 1 | locus YDR001C, strain nth1, stronger effect = lower value 1.02 | locus YDR069C, strain doa4, stronger effect = lower value 1.01 | locus YDR101C, strain arx1, stronger effect = lower value 0.984 | locus YDR137W, strain rgp1, stronger effect = lower value 1.02 | locus YDR150W, strain NUM1, stronger effect = lower value 1.02 | locus YDR159W, strain sac3, stronger effect = lower value 1.02 | locus YDR162C, strain NBP2, stronger effect = lower value 1.02 | locus YDR195W, strain ref2 1.03 | locus YDR297W, strain sur2, stronger effect = lower value 1.02 | locus YDR318W, strain mcm21, stronger effect = lower value 1 | locus YDR334W, strain swr1, stronger effect = lower value 1.02 | locus YDR335W, strain msn5, stronger effect = lower value 1.01 | locus YDR388W, stronger effect = lower value 1 | locus YDR392W, strain spt3, stronger effect = lower value 1.03 | locus YDR502C, strain sam2, stronger effect = lower value 1.02 | locus YEL003W, strain gim4, stronger effect = lower value 1.02 | locus YEL037C, strain rad23, stronger effect = lower value 1.02 | locus YEL061C, strain CIN8 (second series), stronger effect = lower value 1.03 | locus YEL061C, strain CIN8, stronger effect = lower value 1.01 | locus YER015W, strain faa2, stronger effect = lower value 1.01 | locus YER016W, strain bim1, stronger effect = lower value 1.03 | locus YER110C, stronger effect = lower value 1 | locus YER111C, strain swi4, stronger effect = lower value 1.02 | locus YER155C, strain BEM2 (second series), stronger effect = lower value 1.08 | locus YER155C, strain BEM2, stronger effect = lower value 1.02 | locus YER167W, strain BCK2, stronger effect = lower value 1.02 | locus YFR010W, strain ubp6, stronger effect = lower value 1.02 | locus YGL078C, strain dbp3, stronger effect = lower value 0.987 | locus YGL086W, strain mad1, stronger effect = lower value 1 | locus YGL167C, strain pmr1, stronger effect = lower value 1.03 | locus YGL173C, strain kem1, stronger effect = lower value 1.02 | locus YGL227W, strain vid30, stronger effect = lower value 1.02 | locus YGL240W, strain doc1, stronger effect = lower value 1.03 | locus YGL248W, strain PDE1, stronger effect = lower value 1.01 | locus YGL253W, strain hxk2, stronger effect = lower value 0.963 | locus YGR078C, strain PAC10, stronger effect = lower value 1.01 | locus YGR135W, strain pre9, stronger effect = lower value 0.989 | locus YGR229C, strain SMI1, stronger effect = lower value 1.03 | locus YGR252W, strain gcn5, stronger effect = lower value 1.04 | locus YHR013C, strain ard1, stronger effect = lower value 1.03 | locus YHR027C, strain rpn1, stronger effect = lower value 1.02 | locus YHR030C, strain SLT2, stronger effect = lower value 1.01 and 0.976 | locus YHR079C, strain IRE1 (second series), stronger effect = lower value 0.986 | locus YHR079C, strain IRE1, stronger effect = lower value 0.978 | locus YHR094C, strain hxt1, stronger effect = lower value 0.991 | locus YHR129C, strain ARP1, stronger effect = lower value 1.01 | locus YHR142W, strain chs7, stronger effect = lower value 1 | locus YHR200W, strain rpn10, stronger effect = lower value 0.994 | locus YIL066C, strain RNR3, stronger effect = lower value 1.01 | locus YIL073C, strain SPO22, stronger effect = lower value 0.966 | locus YIL125W, strain kgd1, stronger effect = lower value 1.01 | locus YIR030C, strain dcg1, stronger effect = lower value 0.992 | locus YJL092W, strain hpr5, stronger effect = lower value 1.02 | locus YJL095W, strain BCK1 (second series), stronger effect = lower value 1.02 | locus YJL095W, strain BCK1, stronger effect = lower value 1.01 and 0.989 | locus YJL115W, strain asf1, stronger effect = lower value 1.03 | locus YJL129C, strain trk1, stronger effect = lower value 1.01 | locus YJL134W, strain LCB3, stronger effect = lower value 1.01 | locus YJL154C, strain vps35, stronger effect = lower value 1.02 | locus YJL164C, strain tpk1, stronger effect = lower value 1 | locus YJL166W, strain qcr8, stronger effect = lower value 1.02 | locus YJL168C, strain set2, stronger effect = lower value 1 | locus YJL187C, strain SWE1 (second series), stronger effect = lower value 1.01 | locus YJL187C, strain SWE1, stronger effect = lower value 1.03 | locus YJR043C, strain POL32, stronger effect = lower value 0.988 | locus YJR066W, strain TOR1, stronger effect = lower value 0.968
